Inconclusive results are not listed. A call without a number means that no potency is given here. Calls of active or inactive are those of the source. Unless noted, calls follow the shape of the dose curve; as a rule, active = well fitted curve in the direction sought with a large enough effect in the repeat runs; inconclusive = weak or mixed curves; inactive = no such curve, though single readings can be large; an effect the other way counts as inactive or inconclusive.
Experiments:
[1] = qHTS assay to identify small molecule antagonists of the sonic hedgehog signaling (Shh) pathway (AID 1259369; calls by dose curve; also: nearly all actives have a fitted effect of over 45% in size; also: potency is read from the fitted curve at half-maximal effect)
Method in brief: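 Cells are plated and held 4hr at 37 C, compounds (DMSO) are pinned in, conditioned medium is added to stimulate the pathway, and after 24hr luciferase reagent is added for 30min before luminescence is read.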

[2] = biological target: Estrogen receptor beta (Homo sapiens) (UniProt Q92731); test: qHTS assay to identify small molecule agonists of the estrogen receptor beta (ER-beta) signaling pathway (AID 1259377; active = well fitted activation curve with a large enough effect in the signal ratio in the repeat runs, not every such curve was filed as active; the % refers to the signal ratio; also: potency is read from the fitted curve at half-maximal effect)
Chain of Estrogen receptor beta (Homo sapiens) (Q92731 whole entry, looked up): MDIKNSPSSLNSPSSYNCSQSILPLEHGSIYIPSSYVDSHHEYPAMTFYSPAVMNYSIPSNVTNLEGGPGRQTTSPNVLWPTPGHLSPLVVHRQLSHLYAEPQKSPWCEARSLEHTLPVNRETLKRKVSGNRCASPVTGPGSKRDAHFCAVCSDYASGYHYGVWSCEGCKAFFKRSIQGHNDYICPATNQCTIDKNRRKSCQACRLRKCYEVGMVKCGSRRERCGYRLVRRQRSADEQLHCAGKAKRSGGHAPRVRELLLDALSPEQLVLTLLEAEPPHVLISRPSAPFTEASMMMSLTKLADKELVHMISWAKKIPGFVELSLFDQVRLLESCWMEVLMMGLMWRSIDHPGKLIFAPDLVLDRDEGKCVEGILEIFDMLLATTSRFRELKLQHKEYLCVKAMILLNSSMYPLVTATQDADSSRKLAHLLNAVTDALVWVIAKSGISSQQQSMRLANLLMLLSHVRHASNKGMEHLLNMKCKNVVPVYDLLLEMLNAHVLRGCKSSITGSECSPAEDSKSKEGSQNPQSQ
Method in brief: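 ER-beta-UAS-bla HEK293T (GripTite) cells carrying a UAS-driven beta-lactamase reporter, in medium with 2% charcoal-stripped FBS, were exposed to compounds for 16 hr at 37C; LiveBLAzer B/G FRET substrate was then added and fluorescence read after 2 hours at room temperature.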

[3] = qHTS assay to identify small molecule agonists of the androgen receptor (AR) signaling pathway in the presence of an antagonist - cell viability counter screen (AID 1259379); also: nearly all actives have a fitted effect of over 25% in size; also: potency is read from the fitted curve at half-maximal effect
Method in brief: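 Cytotoxicity is assessed by CellTiter-Fluor in MDA-kb2 cells carrying an MMTV-driven luciferase reporter. Cells receive 3.0uM nilutamide plus compounds at 15 concentrations and incubate 16 hr at 37C without CO2 before fluorescence reading.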

[4] = qHTS assay to identify small molecule agonists of the estrogen receptor beta (ER-beta) signaling pathway - cell viability counter screen (AID 1259380); also: nearly all actives have a fitted effect of over 30% in size; also: potency is read from the fitted curve at half-maximal effect
Method in brief: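 Cytotoxicity is measured in parallel with the reporter screen: after 16 hr compound exposure at 37C and a 2 hr LiveBLAzer step, CellTiter-Glo is added to the same ER-beta-UAS-bla HEK293T wells and luminescence read after 30 min.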

[5] = qHTS assay to identify small molecule antagonists of the estrogen receptor beta (ER-beta) signaling pathway - cell viability counter screen (AID 1259382); also: nearly all actives have a fitted effect of over 55% in size; also: potency is read from the fitted curve at half-maximal effect
Method in brief: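 Cytotoxicity counter screen multiplexed with the beta-lactamase antagonist assay: GripTite HEK293T ER-beta-bla cells were treated 16 hr with test chemicals in the presence of 1nM 17-beta-estradiol, and viability was measured by CellTiter-Glo.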

[6] = biological target: Estrogen receptor (Homo sapiens) (UniProt P03372); test: qHTS assay to identify small molecule agonists of the estrogen receptor alpha (ER-alpha) signaling pathway in the presence of an antagonist (AID 1259383; calls by dose curve; also: top concentration of the series differs between compounds; nearly all actives have a fitted effect of over 15% in size)
Chain of Estrogen receptor (Homo sapiens) (P03372 whole entry, looked up): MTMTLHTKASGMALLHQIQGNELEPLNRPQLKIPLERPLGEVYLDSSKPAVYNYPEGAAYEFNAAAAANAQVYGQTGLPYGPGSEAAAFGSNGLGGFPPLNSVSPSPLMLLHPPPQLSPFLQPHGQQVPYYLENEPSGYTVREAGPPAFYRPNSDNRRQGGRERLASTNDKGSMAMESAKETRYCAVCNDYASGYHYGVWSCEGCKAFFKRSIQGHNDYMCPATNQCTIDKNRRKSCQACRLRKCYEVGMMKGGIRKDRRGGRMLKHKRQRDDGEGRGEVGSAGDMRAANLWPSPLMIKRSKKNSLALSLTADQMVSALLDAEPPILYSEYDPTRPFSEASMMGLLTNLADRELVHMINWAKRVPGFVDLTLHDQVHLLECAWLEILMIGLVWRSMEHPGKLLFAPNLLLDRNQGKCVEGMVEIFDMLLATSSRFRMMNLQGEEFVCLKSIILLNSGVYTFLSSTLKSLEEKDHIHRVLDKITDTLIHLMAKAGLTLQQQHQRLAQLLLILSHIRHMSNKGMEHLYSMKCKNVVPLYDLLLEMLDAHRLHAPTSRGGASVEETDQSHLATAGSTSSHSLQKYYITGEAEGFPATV
Method in brief: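 Agonist-mode confirmation in the presence of the ER antagonist ICI-182,780 at 10.0nM final. Breast-derived VM7Luc4E2 reporter cells were exposed to compounds for 22hr, and ERE-driven luciferase was quantified by luminescence.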

[7] = qHTS assay to identify small molecule agonists or antagonists of the thyroid stimulating hormone receptor (TSHR) signaling pathway - wild type cell line counter screen (AID 1259384; calls by dose curve)
Method in brief: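 Wild-type HEK293 cells were plated 18 h at 37 C/5% CO2, pin-dosed with compound plus Ro20-1724 medium, held 30 min at room temperature, then given cAMP-d2 and anti-cAMP-cryptate; fluorescence was read after 1 h. Fifteen concentrations, triplicate.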

[8] = biological target: Thyrotropin receptor (Homo sapiens) (UniProt P16473); test: qHTS assay to identify small molecule antagonists of the thyroid stimulating hormone receptor (TSHR) signaling pathway (AID 1259385; calls by dose curve; also: nearly all actives have a fitted effect of over 20% in size; also: potency is read from the fitted curve at half-maximal effect)
Chain of Thyrotropin receptor (Homo sapiens) (P16473 whole entry, looked up): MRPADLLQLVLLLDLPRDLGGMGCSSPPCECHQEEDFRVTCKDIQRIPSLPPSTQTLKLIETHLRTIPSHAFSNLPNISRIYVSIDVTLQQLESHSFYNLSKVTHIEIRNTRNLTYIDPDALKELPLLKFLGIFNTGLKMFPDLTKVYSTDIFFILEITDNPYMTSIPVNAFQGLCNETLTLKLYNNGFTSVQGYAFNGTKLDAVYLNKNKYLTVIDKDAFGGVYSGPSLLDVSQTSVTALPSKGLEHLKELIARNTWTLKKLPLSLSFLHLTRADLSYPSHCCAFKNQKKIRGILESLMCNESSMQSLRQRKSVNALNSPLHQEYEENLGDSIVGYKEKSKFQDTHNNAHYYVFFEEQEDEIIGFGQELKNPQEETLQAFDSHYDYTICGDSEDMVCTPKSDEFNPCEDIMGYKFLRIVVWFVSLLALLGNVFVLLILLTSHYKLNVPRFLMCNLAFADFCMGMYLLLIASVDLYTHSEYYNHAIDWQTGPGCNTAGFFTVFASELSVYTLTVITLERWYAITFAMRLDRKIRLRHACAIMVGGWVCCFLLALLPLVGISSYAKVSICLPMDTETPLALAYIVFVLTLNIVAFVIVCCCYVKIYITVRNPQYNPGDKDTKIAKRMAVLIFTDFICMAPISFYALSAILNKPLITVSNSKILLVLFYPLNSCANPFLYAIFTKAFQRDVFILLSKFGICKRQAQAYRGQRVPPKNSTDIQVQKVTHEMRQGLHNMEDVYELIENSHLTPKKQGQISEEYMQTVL
Method in brief: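 TSHR-HEK293 cells were plated and held 18 h at 37C/5% CO2, then given compound plus Ro20-1724 and stimulated with TSH at 1.5 ng/mL final. After 30 min at room temperature, cAMP was detected with cAMP-d2/anti-cAMP-cryptate (1 h) by fluorescence.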

[9] = qHTS assay to identify small molecule agonists of the estrogen receptor alpha (ER-alpha) signaling pathway in the presence of an antagonist - cell viability counter screen (AID 1259386);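 also: cells exposed to compounds for 22 h at 37 °C before the viability read; nearly all actives have a fitted effect of over 30% in size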; also: potency is read from the fitted curve at half-maximal effect
Method in brief: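 Cytotoxicity was measured in parallel with the ERE-luciferase agonist screen, in the same wells. The cells were VM7Luc4E2, which endogenously express ER-alpha, and treatment was with compounds plus 10.0nM ICI-182,780 for 22hr.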

[10] = biological target: Progesterone receptor (Homo sapiens) (UniProt P06401); test: qHTS assay to identify small molecule agonists of the progesterone receptor (PR) signaling pathway (AID 1346784; calls by dose curve; also: nearly all actives have a fitted effect of over 30% in size; also: potency is read from the fitted curve at half-maximal effect)
Chain of Progesterone receptor (Homo sapiens) (P06401 whole entry, looked up): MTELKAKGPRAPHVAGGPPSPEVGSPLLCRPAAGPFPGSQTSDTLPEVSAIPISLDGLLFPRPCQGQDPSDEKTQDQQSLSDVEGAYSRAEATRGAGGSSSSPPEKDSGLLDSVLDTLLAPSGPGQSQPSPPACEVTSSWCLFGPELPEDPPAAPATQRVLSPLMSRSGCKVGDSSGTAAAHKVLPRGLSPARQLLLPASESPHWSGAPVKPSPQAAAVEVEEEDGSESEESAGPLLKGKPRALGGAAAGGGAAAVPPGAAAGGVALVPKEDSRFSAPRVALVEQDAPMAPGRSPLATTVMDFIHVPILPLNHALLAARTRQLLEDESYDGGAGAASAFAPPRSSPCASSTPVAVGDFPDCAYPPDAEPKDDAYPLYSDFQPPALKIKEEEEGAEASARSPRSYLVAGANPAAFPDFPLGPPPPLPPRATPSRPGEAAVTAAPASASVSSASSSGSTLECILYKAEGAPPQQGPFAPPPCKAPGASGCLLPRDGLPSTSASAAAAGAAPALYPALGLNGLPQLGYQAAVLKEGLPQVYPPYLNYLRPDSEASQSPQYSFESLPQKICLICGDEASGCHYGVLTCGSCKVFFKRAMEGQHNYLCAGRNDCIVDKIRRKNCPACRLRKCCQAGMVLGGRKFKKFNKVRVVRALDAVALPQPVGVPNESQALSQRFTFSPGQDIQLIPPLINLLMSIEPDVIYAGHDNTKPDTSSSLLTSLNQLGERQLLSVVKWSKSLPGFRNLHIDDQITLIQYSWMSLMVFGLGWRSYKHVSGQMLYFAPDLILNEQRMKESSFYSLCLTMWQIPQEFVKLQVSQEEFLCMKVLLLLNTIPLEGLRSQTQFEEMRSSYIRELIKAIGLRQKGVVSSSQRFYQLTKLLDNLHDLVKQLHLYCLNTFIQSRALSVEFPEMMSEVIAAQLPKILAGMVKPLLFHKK
Method in brief: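 PR-UAS-bla HEK 293T cells carrying a UAS-driven beta-lactamase reporter were seeded in medium with 2% charcoal-stripped FBS, preincubated 6 hr at 37C, then exposed to compounds in DMSO for 16 hr; agonism was read by LiveBLAzer B/G FRET fluorescence.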

[11] = biological target: Progesterone receptor (Homo sapiens) (UniProt P06401); test: qHTS assay to identify small molecule antagonists of the progesterone receptor (PR) signaling pathway (AID 1346795; active = well fitted inhibition curve with a large enough effect in the signal ratio in the repeat runs, not every such curve was filed as active; the % refers to the signal ratio; also: potency is read from the fitted curve at half-maximal effect)
Method in brief: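 PR-UAS-bla HEK293T cells carrying a UAS-driven beta-lactamase reporter were plated in medium with 2% charcoal-stripped FBS and rested 6 hr at 37C. Compounds were added with 1 nM R5020 (final) for 16 hr, then FRET substrate loaded 2 hr at room temperature.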

[12] = qHTS assay to identify small molecule antagonists of the progesterone receptor (PR) signaling pathway - cell viability counter screen (AID 1346798); also: nearly all actives have a fitted effect of over 50% in size; also: potency is read from the fitted curve at half-maximal effect
Method in brief: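 PR-UAS-bla HEK293T cells in medium with 2% charcoal-stripped FBS were treated with compounds plus R5020 for 16 hr at 37C. Cell viability was then read by CellTiter-Glo luminescence after 30 min at room temperature in the same wells.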

[13] = qHTS assay to identify small molecule agonists of the progesterone receptor (PR) signaling pathway - cell viability counter screen (AID 1346799; calls by dose curve; also: nearly all actives have a fitted effect of over 45% in size; also: potency is read from the fitted curve at half-maximal effect)
Method in brief: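 PR-UAS-bla HEK293T cells, 3,000 per well in medium with 2% charcoal-stripped FBS, were preincubated 6 hr at 37C, then exposed to compounds for 16 hr; viability was read as CellTiter-Glo luminescence after 30 min at room temperature.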

[14] = qHTS assay to identify small molecule antagonists of the TGF-beta/Smad signaling pathway - cell viability counter screen (AID 1346824); also: nearly all actives have a fitted effect of over 50% in size; also: potency is read from the fitted curve at half-maximal effect
Method in brief: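 SBE-bla HEK 293T cells were plated overnight at 37 C, then given compounds in DMSO plus TGF-beta1 (added as 0.25 ng/mL solution) for 5 hr. After the bla read, CellTiter-Glo was added to the same wells and luminescence read after 30 min at room temperature.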

[15] = qHTS assay to identify small molecule agonists of the TGF-beta/Smad signaling pathway - cell viability counter screen (AID 1346829); also: nearly all actives have a fitted effect of over 45% in size; also: potency is read from the fitted curve at half-maximal effect
Method in brief: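 Luminescence from CellTiter-Glo, read after a 30 min room-temperature incubation, gives cell viability of SBE-bla HEK 293T cells treated 5 hr with compounds at 37 C.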

[16] = qHTS assay to identify small molecule agonists of the TGF-beta/Smad signaling pathway (AID 1346859; active = well fitted activation curve with a large enough effect in the signal ratio in the repeat runs, not every such curve was filed as active; the % refers to the signal ratio; also: series mostly up to about 77 µM)
Method in brief: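 HEK 293T cells stably carrying a beta-lactamase reporter driven by the Smad binding element were seeded overnight, exposed to DMSO-dissolved compounds for 5 hr at 37 C, 5% CO2, then loaded with FRET substrate for 2 hr at room temperature.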

[17] = biological target: Thyrotropin-releasing hormone receptor (Homo sapiens) (UniProt P34981); test: qHTS assay to identify small molecule antagonists of the thyrotropin-releasing hormone receptor (TRHR) signaling pathway (AID 1346877; active = well fitted inhibition curve with a large enough effect in the repeat runs, not every such curve was filed as active; also: series mostly up to about 51 µM)
Chain of Thyrotropin-releasing hormone receptor (Homo sapiens) (P34981 whole entry, looked up): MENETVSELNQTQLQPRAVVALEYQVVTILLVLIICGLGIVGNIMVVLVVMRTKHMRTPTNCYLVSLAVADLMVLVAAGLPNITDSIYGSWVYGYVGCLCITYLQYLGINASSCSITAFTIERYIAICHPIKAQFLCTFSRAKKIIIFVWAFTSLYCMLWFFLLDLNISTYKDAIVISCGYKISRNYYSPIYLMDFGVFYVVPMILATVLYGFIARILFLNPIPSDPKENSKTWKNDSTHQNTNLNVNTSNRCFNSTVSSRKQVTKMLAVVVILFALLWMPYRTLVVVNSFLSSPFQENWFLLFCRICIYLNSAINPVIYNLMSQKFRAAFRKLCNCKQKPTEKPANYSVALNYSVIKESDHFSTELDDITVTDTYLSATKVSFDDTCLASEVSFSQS
Method in brief: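 Antagonism is measured as suppression of the calcium response to 1 nM TRH in TRHR-HEK293 cells that have been dye-loaded for 2 h at 37 °C after overnight plating. Each compound is tested at 15 concentrations in triplicate.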

[18] = biological target: Thyrotropin-releasing hormone receptor (Homo sapiens) (UniProt P34981); test: qHTS assay to identify small molecule agonists of the thyrotropin-releasing hormone receptor (TRHR) signaling pathway (AID 1346891; calls by dose curve; also: series mostly up to about 58 µM)
Method in brief: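 TRHR-expressing HEK293 cells were plated 18 h at 37 °C/5% CO2, loaded with calcium dye 2 h at 37 °C, then given compound in DMSO; fluorescence was read kinetically for 3 min at 1 s intervals.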

[19] = biological target: Estrogen receptor beta (Homo sapiens) (UniProt Q92731); test: qHTS assay to identify small molecule antagonists of the estrogen receptor beta (ER-beta) signaling pathway (AID 1259378; active = well fitted inhibition curve with a large enough effect in the signal ratio in the repeat runs, not every such curve was filed as active; the % refers to the signal ratio)
Method in brief: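 ER-beta-UAS-bla HEK293T (GripTite) cells in 2% charcoal-stripped FBS medium were preincubated 6 hr at 37C, dosed with compound, then stimulated with 1 nM E2 (final) for 16 hr; beta-lactamase reporter read by B/G FRET fluorescence after 2 hr substrate loading.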

[20] = biological target: Androgen receptor (Homo sapiens) (UniProt P10275); test: qHTS assay to identify small molecule agonists of the androgen receptor (AR) signaling pathway in the presence of an antagonist (AID 1259381; calls by dose curve; also: nearly all actives have a fitted effect of over 15% in size; also: potency is read from the fitted curve at half-maximal effect)
Chain of Androgen receptor (Homo sapiens) (P10275 whole entry, looked up): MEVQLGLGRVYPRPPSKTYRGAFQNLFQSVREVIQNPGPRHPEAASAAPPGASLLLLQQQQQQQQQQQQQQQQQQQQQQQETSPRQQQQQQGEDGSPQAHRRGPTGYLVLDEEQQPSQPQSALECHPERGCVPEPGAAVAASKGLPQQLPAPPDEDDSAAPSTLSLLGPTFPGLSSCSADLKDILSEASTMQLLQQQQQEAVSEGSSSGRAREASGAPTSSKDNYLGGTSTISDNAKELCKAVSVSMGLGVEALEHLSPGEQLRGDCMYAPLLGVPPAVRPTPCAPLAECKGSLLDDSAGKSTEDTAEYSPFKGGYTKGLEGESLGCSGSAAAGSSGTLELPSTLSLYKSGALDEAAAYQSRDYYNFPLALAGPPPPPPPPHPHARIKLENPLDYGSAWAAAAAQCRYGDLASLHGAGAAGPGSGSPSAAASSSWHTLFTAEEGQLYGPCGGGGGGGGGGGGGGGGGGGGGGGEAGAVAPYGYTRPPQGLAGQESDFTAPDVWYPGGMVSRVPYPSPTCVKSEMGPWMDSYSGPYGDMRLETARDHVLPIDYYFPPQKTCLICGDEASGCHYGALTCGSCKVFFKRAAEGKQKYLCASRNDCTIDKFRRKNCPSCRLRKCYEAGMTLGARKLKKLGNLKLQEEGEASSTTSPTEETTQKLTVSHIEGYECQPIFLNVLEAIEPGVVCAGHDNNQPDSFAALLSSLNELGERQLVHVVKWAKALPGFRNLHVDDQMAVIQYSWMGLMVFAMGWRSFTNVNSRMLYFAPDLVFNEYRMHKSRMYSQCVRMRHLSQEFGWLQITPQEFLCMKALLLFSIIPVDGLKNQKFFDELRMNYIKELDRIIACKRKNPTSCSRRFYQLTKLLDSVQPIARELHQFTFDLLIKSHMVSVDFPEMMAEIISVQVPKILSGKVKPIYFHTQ
Method in brief: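 Agonist-mode confirmation screen: human MDA-kb2 cells stably expressing luciferase under an MMTV promoter bearing AR and GR response elements, co-treated with 3.0uM nilutamide (final). Luminescence measured after 16hr compound incubation.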

| SMILES | Potency [1] | Potency [2] | Potency [3] | Potency [4] | Potency [5] | Potency [6] | Potency [7] | Potency [8] | Potency [9] | Potency [10] | Potency [11] | Potency [12] | Potency [13] | Potency [14] | Potency [15] | outcome [16] | Potency [17] | Potency [18] | Potency [19] | Potency [20] |
| --- | --- | --- | --- | --- | --- | --- | --- | --- | --- | --- | --- | --- | --- | --- | --- | --- | --- | --- | --- | --- |
| CC(C)N(C(=O)SC/C(Cl)=C/Cl)C(C)C | inactive | inactive | inactive | inactive | inactive | inactive | inactive | inactive | inactive | inactive | inactive | inactive | inactive | inactive | inactive | inactive |  |  |  |  |
| CCC[CH2][Sn]([CH2]CCC)([O]C(C)=O)[O]C(C)=O | 2.19 µM (active) | inactive | 0.978 µM (active) | 0.276 µM (active) |  | inactive | inactive | inactive |  |  | 0.195 µM (active) |  | 0.978 µM (active) | inactive | inactive |  |  |  |  |  |
| CCOP(=O)(OCC)Oc1cc(C)nc(C(C)C)n1 | inactive | inactive | inactive | inactive | inactive |  |  | inactive | inactive | inactive | inactive | inactive | inactive |  | inactive | inactive | inactive | inactive |  |  |
| C=Cc1cccc(CCl)c1 | inactive | inactive | inactive | inactive | inactive | inactive | inactive | inactive | inactive | inactive | inactive | inactive | inactive | inactive | inactive | inactive | inactive | inactive |  |  |
| O=[N+]([O-])c1ccc(Cl)c(Cl)c1Cl | inactive | inactive |  |  | inactive | inactive | inactive |  | inactive | inactive | inactive | inactive |  | inactive | inactive | inactive | inactive | inactive | inactive |  |
| O=C(Cl)c1ccccc1F | inactive | inactive | inactive | inactive | inactive | inactive | inactive | inactive | inactive | inactive | inactive | inactive | inactive | inactive | inactive | inactive |  |  |  |  |
| COC(=O)/C=C(\C)OP(=O)(OC)OC | inactive | inactive | inactive | inactive | inactive | inactive |  |  | inactive |  |  | inactive | inactive | 0.174 µM (active) |  | inactive | inactive | inactive |  |  |
| CCNc1nc(NC(C)C(C)C)nc(SC)n1 (stereo not given) | 4.86 µM (active) | inactive | inactive | inactive | inactive | inactive |  |  | inactive | inactive |  | inactive | inactive | inactive |  | inactive |  |  |  |  |
| C=CCOC(=O)c1ccccc1N | inactive | inactive | inactive | 30.8 µM (active) | inactive | inactive | inactive | inactive | inactive | inactive |  |  | inactive | inactive | inactive | inactive |  |  |  | inactive |
| C[C@]12CC[C@H]3[C@@H](CCC4=CC(=O)CC[C@@H]43)[C@@H]1CC[C@@H]2OC(=O)CCc1ccco1 | inactive | 2.66 µM (active) | inactive | inactive | inactive |  |  |  | inactive | 0.841 µM (active) | inactive | inactive |  | inactive | inactive | inactive | inactive | inactive |  | 0.0237 µM (active) |
| Cc1c([N+](=O)[O-])cc2c(c1[N+](=O)[O-])C(C)(C)CC2(C)C | inactive | inactive | inactive | inactive | inactive | inactive | inactive | inactive | inactive | inactive |  | inactive | inactive |  |  | inactive | inactive | inactive |  |  |
| COP(=S)(NC(C)C)Oc1ccc(C)cc1[N+](=O)[O-] (stereo not given) | inactive | inactive | inactive | inactive | inactive | inactive |  | inactive |  | inactive | 7.7 µM (active) |  |  | inactive | inactive | inactive | inactive | inactive |  |  |
| CCCCC/C=C\C/C=C\C/C=C\C/C=C\CCCC(=O)NCC(=O)O | inactive | inactive | inactive | 11.9 µM (active) |  | inactive |  |  | inactive | inactive | 26.6 µM (active) | inactive |  | inactive | inactive | inactive |  |  |  |  |
| O=[N+]([O-])c1ccccc1-c1ccccc1 | inactive | inactive | inactive | inactive | inactive | inactive | inactive |  | inactive | inactive | inactive |  |  | inactive | inactive | inactive |  | inactive |  |  |
| CN1[C@@H]2CC[C@H]1CC(O)C2 (stereo not given in full) | inactive | inactive | inactive | inactive | inactive | inactive |  |  | inactive | inactive | inactive | inactive | inactive | inactive | inactive | inactive |  | inactive |  |  |
| COC(=O)c1ccccc1S(=O)(=O)NC(=O)Nc1nc(C)nc(OC)n1 | inactive | inactive | inactive | inactive | inactive |  |  | inactive |  | inactive | inactive | inactive |  | inactive | inactive | inactive | inactive | inactive |  |  |
| CCN(CC)CCc1c[nH]c2ccccc12 | 50.9 µM (active) | inactive | inactive | inactive | inactive | inactive | inactive | inactive |  | inactive |  | 90.4 µM (active) |  | inactive | inactive | inactive | inactive | inactive |  |  |
| Cc1ccc([N+](=O)[O-])[c]2c1[O][Hg]2 | 0.266 µM (active) | inactive | 13.3 µM (active) | 4.22 µM (active) | 5.31 µM (active) | inactive | inactive | 21.1 µM (active) | 29.8 µM (active) |  |  | 4.22 µM (active) | 5.31 µM (active) | 19 µM (active) | 23.9 µM (active) | inactive |  |  |  | inactive |

Reference: PubChem BioAssay (Tox21)
